# Results taken from PubChem BioAssay (NCI).
# The panel holds about 83,000 compounds, 20% with a hit somewhere; the sample as a whole holds those more often.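 Treatment: one concentration, 48 hours, 96-well format. Scoring: percent growth, with anything below 10 considered active.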 A number with no mark means an inactive call. Active and inactive are the calls of the source.
# Key:
# Test in all cases: NCI-60 one-dose screen, 48 h (100 = growth as untreated, 0 = no growth, -100 = all killed)
# DU-145 prostate = conditions: 10 µM unless noted
# K-562 leukemia = conditions: 10 µM unless noted
# MALME-3M melanoma = conditions: 10 µM unless noted
# MDA-MB-231 breast = conditions: 10 µM unless noted
# RXF 393 renal = conditions: 10 µM unless noted
# SF-268 CNS = conditions: 10 µM unless noted
# SF-295 CNS = conditions: 10 µM unless noted
# SF-539 CNS = conditions: 10 µM unless noted
# M14 melanoma = conditions: 10 µM unless noted
# HCT-15 colon = conditions: 10 µM unless noted
# HT29 colon = conditions: 10 µM unless noted
# SNB-75 CNS = conditions: 10 µM unless noted
# SNB-19 CNS = conditions: 10 µM unless noted
# U251 CNS = conditions: 10 µM unless noted
# PC-3 prostate = conditions: 10 µM unless noted
# SK-MEL-5 melanoma = conditions: 10 µM unless noted
# UACC-62 melanoma = conditions: 10 µM unless noted
# LOX IMVI melanoma = conditions: 10 µM unless noted
# SK-MEL-28 melanoma = conditions: 10 µM unless noted
# UACC-257 melanoma = conditions: 10 µM
Compound,growth (DU-145 prostate),growth (K-562 leukemia),growth (MALME-3M melanoma),growth (MDA-MB-231 breast),growth (RXF 393 renal),growth (SF-268 CNS),growth (SF-295 CNS),growth (SF-539 CNS),growth (M14 melanoma),growth (HCT-15 colon),growth (HT29 colon),growth (SNB-75 CNS),growth (SNB-19 CNS),growth (U251 CNS),growth (PC-3 prostate),growth (SK-MEL-5 melanoma),growth (UACC-62 melanoma),growth (LOX IMVI melanoma),growth (SK-MEL-28 melanoma),growth (UACC-257 melanoma)
O=C1C[C@@H](c2ccccc2)Oc2c(Cc3ccccc3O)c(O)c(Cc3cc(Cc4cc(Cc5ccccc5O)ccc4O)ccc3O)c(O)c21,102%,99.8%,95%,82.4%,94.7%,85.2%,102%,101%,88.6%,104%,128%,72.7%,99.7%,93.7%,89.1%,98.6%,72.7%,87.2%,114%,–
COc1cc(O)c2c(c1)[C@H]1O[C@@H]1C[C@H](O)[C@H](O)C(=O)/C=C\C[C@H](C)OC2=O,55.3%,29.9%,-24.1% (active),48.7%,8.74% (active),74.4%,81.7%,61.7%,9.43% (active),28.7%,12.6%,87.1%,81.3%,72.4%,66.8%,7.59% (active),-12.4% (active),32.3%,6.98% (active),–
CC(C)C[C@H]1C(=O)O[C@H](C(C)C)C(=O)N(C)[C@@H](C(C)C)C(=O)O[C@H](C(C)C)C(=O)N(C)[C@@H](C(C)C)C(=O)O[C@H](C(C)C)C(=O)N1C,24.4%,8.19% (active),18%,8.5% (active),19.1%,20.4%,5.53% (active),22.3%,18.5%,16.6%,8.39% (active),–,22.4%,14.1%,14.5%,-32% (active),9.49% (active),9.57% (active),38.2%,–
Cc1ccc(-c2cc(-c3ccc(N(C)C)cc3)n3c(n2)nc2ccccc23)cc1,87.2%,29.2%,96.1%,66%,–,88.7%,55%,89.8%,77.2%,56.6%,65.8%,94%,50.2%,56.7%,47.8%,-37.6% (active),35%,83.5%,52.9%,65.8%
Cc1ccc(/C=C/c2nn3c(-c4ccco4)nnc3s2)cc1,99.7%,–,106%,110%,95.5%,104%,95.7%,94.7%,94.8%,96.1%,103%,108%,92.6%,101%,98.4%,98.4%,90.7%,105%,94.1%,112%
CC1OC(O[C@@H]2[C@H](O)C(CO)OC(O[C@H]3COC(O[C@H]4CC[C@]5(C)[C@H]6CC[C@]78OC[C@@]9(CCC(C)(C)C[C@H]97)[C@H](O)C[C@@]8(C)[C@]6(C)CC[C@H]5C4(C)C)[C@@H](OC4OC(CO)[C@@H](O)[C@@H](O)[C@@H]4O)[C@@H]3O)[C@H]2OC2OC[C@@H](O)[C@@H](O)[C@@H]2O)[C@@H](O)[C@@H](O)[C@H]1O (stereo partly specified),-79.7% (active),–,-70.6% (active),-72.2% (active),-92% (active),-65.9% (active),-92.3% (active),-80.5% (active),-80.7% (active),-52.8% (active),-79% (active),-87.1% (active),-69.2% (active),-86.8% (active),-85.4% (active),–,–,-82.7% (active),–,-76.2% (active)
Cn1c2ccc(Br)cc2c2c3c(c4c5cc(F)ccc5oc4c21)C(=O)N(O)C3=O,88.1%,82.8%,-95.9% (active),85.3%,–,70.7%,89.9%,83.5%,89.4%,89.2%,101%,70%,74.3%,79.8%,68%,90.3%,80.2%,61.9%,112%,104%
Cc1ccc(-c2nnc3sc(C4=Cc5ccccc5OC=C4)nn23)cc1,114%,104%,97.6%,94.1%,–,105%,98.9%,95.3%,99.8%,92.9%,101%,79.1%,92.1%,96.6%,96.7%,92.2%,91.6%,116%,97.1%,88.4%
COC(=O)c1nc(-c2ccc(C)cc2)oc1S(=O)(=O)N1CCN(c2oc(-c3ccccc3)nc2C#N)CC1,104%,–,98.6%,102%,109%,98%,103%,98.6%,74%,98.6%,111%,100%,94.6%,99.4%,99%,100%,92%,89.7%,99.6%,111%
C=C1C(=O)O[C@@H]2C[C@@H](C)/C=C\C(=O)[C@](C)(OC(C)=O)C[C@H](OC(=O)/C(C)=C\C)[C@@H]12,3.77% (active),–,-36.4% (active),-71.8% (active),-88.1% (active),-1.46% (active),70.6%,-57.5% (active),-37.1% (active),-26% (active),-48.6% (active),38.2%,60.1%,2.55% (active),1.27% (active),–,–,-75.1% (active),–,-76.1% (active)
C=CCn1c(SCC(=O)Nc2cccc(C(=O)/C=C/c3ccc(Br)cc3)c2)nc2ccccc2c1=O,95.7%,–,72.7%,81.2%,71.1%,90.3%,91.4%,66.6%,85.4%,76.3%,83.9%,61.8%,76.8%,74.6%,79.4%,98.4%,73.4%,74.8%,98.2%,105%
C=CCn1c(SCC(=O)Nc2cccc(C(=O)/C=C/c3ccccc3)c2)nc2ccccc2c1=O,77.4%,–,100%,94.4%,83.3%,92%,95.7%,77.1%,77.1%,57.9%,14.7%,82.1%,77.1%,46.7%,77.4%,98.6%,86.3%,24.4%,95.4%,118%
CC1(C)CC[C@]2(C(=O)N3CCCN(CC#N)CC3)CC[C@]3(C)C(=CC[C@@H]4[C@@]5(C)CC[C@H](O)C(C)(C)[C@@H]5CC[C@]43C)[C@H]2C1,78.5%,3.77% (active),77.8%,55.6%,–,69.2%,91.7%,68.5%,65.7%,19.1%,–,90.5%,78.3%,56.1%,26.7%,32.2%,54.6%,-83.7% (active),72%,50.6%
Cc1ccccc1/C=C/c1nn2c(-c3ccoc3C)nnc2s1,103%,–,106%,104%,96.2%,101%,94%,103%,99%,97.9%,97.7%,111%,90.8%,97.6%,99.4%,98.4%,88%,101%,94.9%,110%
C/C(=C(/c1ccc(O)cc1)c1ccc(OCCN2CCCCCC2)cc1)c1ccccc1,74.3%,–,2.85% (active),43.1%,26%,71.3%,44%,10.7%,-3.91% (active),-20.7% (active),-8.88% (active),71.2%,64.3%,41.2%,44.1%,58.4%,56.9%,5.39% (active),21%,-27% (active)
C=CCn1c(SCC(=O)Nc2cccc(C(=O)/C=C/c3cc(OC)c(OC)c(OC)c3)c2)nc2ccccc2c1=O,13.7%,–,71%,29.5%,17.1%,70.3%,83.5%,21.1%,63%,11.6%,-23.4% (active),33.9%,53.8%,9.44% (active),51.6%,82.5%,48.8%,10%,83.8%,80.9%
